Source: PubChem (National Center for Advancing Translational Sciences (NCATS))
L3MBTL1 block = qHTS Assay for the Inhibitors of L3MBTL1 | 230,000 tested, 0.66% active | AlphaScreen L3MBTL1–H3K9me1 peptide binding | Potency, µM (series often up to 57.1 µM), without a hit: top-dose activity, negative = inhibition, hits mostly inhibitors | AID 485360, 2010 | Lethal(3)malignant brain tumor-like protein 1 (Homo sapiens), Q9Y468; further: on the % scale 0 is the no-effect control and ±100 the full control effect; nearly all actives have a fitted effect of over 60% in size
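L3MBTL1 50 nM + b-AHA-H3(1-15)K9me1 75 nM, 30 min RT; compound added, 30 min RT; streptavidin donor/Ni-chelate acceptor beads 10 ug/mL each final, 30 min RT dark; AlphaScreen read.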
G9a inh = qHTS Assay for Inhibitors of Histone Lysine Methyltransferase G9a. Histone-lysine N-methyltransferase EHMT2 (Homo sapiens), Q96KQ7. G9a H3K9 monomethylation, AlphaScreen, 2 h. Potency, µM (doses to about 102 µM), inactives show at the top dose activity, negative = inhibition, usual class: inhibitors. 350,000 tested, 8.8% active. AID 504332, 2011; further: on the % scale 0 is the no-effect control and ±100 the full control effect; nearly all actives have a fitted effect of over 75% in size
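Readings reflect AlphaScreen signal from monomethyl-H3K9 antibody detection. HMT at 20 nM; substrate b-H3K9 500 nM; cofactor SAM 20 uM; 2 h RT reaction; compounds tested as titrations in qHTS with 15 min preincubation.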
HP1b chromo inh = HTS for Inhibitors of HP1-beta Chromodomain Interactions with Methylated Histone Tails | AlphaScreen HP1-beta / biotin-H3K9me3 peptide binding | Potency, µM (highest dose often 114 µM), without a hit: top-dose activity change, negative = inhibition, actives largely listed as inhibitors | 390,000 tested, 0.56% active | AID 540317, 2011; further: nearly all actives have a fitted effect of over 70% in size
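HP1-beta protein (50 nM final) preincubated 30 min at room temperature with biotinylated H3(1-18)K9me3 peptide (50 nM) in PBS pH 7.4, 0.01% Tween-20, then compound added for 30 min. AlphaScreen streptavidin donor/nickel chelate acceptor beads (10 ug/mL final), 30 min dark, luminescence read.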
BAZ2B block = qHTS Assay for Inhibitors of BAZ2B; Potency, µM (top dose mostly 114 µM), for inactives: at the top dose activity change, negative = inhibition, usual class: inhibitors; 360,000 tested, 4.4% active; AlphaScreen BAZ2B-H3K14Ac peptide displacement; Bromodomain adjacent to zinc finger domain protein 2B (Homo sapiens), Q9UIF8; further: on the % scale 0 is the no-effect control and ±100 the full control effect; nearly all actives have a fitted effect of over 60% in size
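BAZ2B 50 nM plus b-H3(5-23)K14Ac 50 nM, PBS pH 7.4/0.01% Tween-20, 30 min RT; compound added (max 110 uM), 30 min RT; streptavidin donor/Ni-chelate acceptor beads 10 ug/mL final, 20 min dark; AlphaScreen read.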
JMJD2A Tudor = qHTS Assay for Inhibitors of JMJD2A-Tudor Domain; AID 504339, 2011; Potency, µM (titrated, usually from 114 µM), inactives show at the top dose activity change, negative = inhibition, actives largely listed as inhibitors; Lysine-specific demethylase 4A (Homo sapiens), O75164; AlphaScreen JMJD2A-Tudor / H3K4me3 peptide binding; 390,000 tested, 4.4% active; further: on the % scale 0 is the no-effect control and ±100 the full control effect; nearly all actives have a fitted effect of over 50% in size
Sfp PPTase inh = qHTS Assay for Inhibitors of Bacillus subtilis Sfp phosphopantetheinyl transferase (PPTase) | 4'-phosphopantetheinyl transferase ffp (Bacillus subtilis), Q9F4F7 | Biochemical Sfp PPTase activity, qHTS | Potency, µM, inactives show largest response in the series, negative = inhibition, hits mostly inhibitors | 310,000 tested, 3.5% active;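 further: the enzyme is Sfp with the accession as filed and its product quenches rhodamine fluorescence; 0% = enzyme reaction without inhibitor and -100% = no enzyme wells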
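Step 1, compound plus 15 nM Sfp-PPTase, 15 min, room temperature. Step 2, add rhodamine-CoA (5 uM) and BHQ-2-YbbR (12.5 uM). Step 3, read 525/598 nm fluorescence at 0 and 30 min.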
* marks the source's active call; other numbers are inactive results; ? = inconclusive; nt = not tested or not shown; [ ] = remark or other dose. Only some compounds are listed: those with a hit (about 12% of all), similar ones and a draw of the others. The call rests on the fitted dose curve; in most records, active means well fitted curve in the direction sought with a large enough effect; inconclusive means small, poorly fitted or top-dose-only effect, or another doubt; inactive means no such curve, though single readings can be large; an effect the other way counts as inactive or inconclusive. Potency means the concentration at half of the fitted maximal effect.

SMILES | L3MBTL1 block | G9a inh | HP1b chromo inh | BAZ2B block | JMJD2A Tudor | Sfp PPTase inh
COc1cc(OC)cc(C(=O)/C=C2\Sc3ccccc3N2C)c1 | 65.9% | nt | 34.8% | 39.5% | 14.7% | 50.1µM*
CCOc1ccc(NC(=O)c2cc(S(=O)(=O)NC3CCCC3)ccc2F)cc1 | nt | 1.1%[59 µM] | 32.7% | -9.1% | -13.8% | nt
Nn1nnc2ccccc21 | nt | 40.9%[59 µM] | 48.4% | 3.1% | -16.6% | 15.2%
O=C(Nc1nnc(SCC(=O)N2CCOCC2)s1)c1ccccc1 | 5.1% | 10µM* | 30.8% | 3.3% | ? | 6.4%
CCC(C(=O)Nc1cc(-c2cn3cccnc3n2)ccc1C)c1ccccc1 (configuration not stated) | nt | 7.7%[59 µM] | 28.7%[57 µM] | 3.3% | 22.4µM* | nt
COc1cc(/C=C(\C#N)c2nc3ccccc3c(=O)[nH]2)cc(OC)c1OC | nt | -26.0%[59 µM] | 20.9% | 4.1% | 4.2% | nt
CCOc1ccc(-c2csc(-c3c(N)c(C(=O)c4ccc5c(c4)OCO5)n4ccccc34)n2)cc1 | nt | 43.8%[59 µM] | 103.2% | 10.2% | -7.0% | nt
COc1cccc(Nc2ncc3nc(C)c(=O)n(-c4ccccc4)c3n2)c1 | nt | 5.2%[0.501 µM] | nt | nt | nt | -8.0%
Clc1ccc(CSc2ncccn2)cc1 | -2.5%[11.4 µM] | 31.6%[59 µM] | 66.3% | 38.1% | 61.3% | -5.7%
CCc1cccc(C)c1NC(=O)Cn1ccn(-c2ccc(F)cc2)c(=O)c1=O | nt | -6.7%[59 µM] | 56.4% | 1.9% | 5.9% | nt
Cc1cc(NC(=O)CCN2CCC(C(N)=O)CC2)ccc1Br | nt | 10.7%[59 µM] | 12.1% | -5.1% | -11.8% | 10.3%
CC(C)c1ccc(-c2nc(C(N)=O)c3c(n2)n(-c2ccc4c(c2)OCO4)c(=O)n3C)cc1 | nt | 8.9%[59 µM] | 28.0%[57 µM] | ? | 5.1% | nt
CCCC(=O)Nc1ccc(C(=O)NNC(=S)NC(=O)c2cccs2)cc1 | 19.8% | 5.5%[0.0925 µM] | 29.4% | 0.7% | -24.4% | 7.3%
O=c1c2ccccc2[nH]c(=S)n1Cc1cccnc1 | 4.6% | -7.5%[59 µM] | -22.3% | 0.7% | 28.2µM* | 1.4%
COCCn1c(CCC(=O)Nc2ccc(OC)c(OC)c2)nc2cccnc21 | nt | 3.3%[59 µM] | 27.7% | 8.8% | -6.0% | nt
O=C(CSc1nnc(C2COc3ccccc3O2)o1)N1CCCCC1 (configuration not stated) | nt | ? | 12.7% | -4.1% | -11.4% | -0.1%
CCc1ccc(-c2cn(C3CCCCC3)c(=S)[nH]2)cc1 | nt | ? | ? | 17.8µM* | 28.2µM* | 10.6%
CC1=C(C(=O)Nc2ccccc2)C(c2ccncc2)C(C#N)=C(SCC(=O)Nc2ccccc2)N1 (configuration not stated) | nt | 28.2µM* | 40.8% | -4.2% | -24.3% | 0.1%
Cc1ccccc1S(=O)(=O)NC1OC(=O)C(Oc2ccccc2)=C1Br (configuration not stated) | -12.6% | 50.1µM* | 11.9% | ? | -20.1% | -2.2%
O=C1NC(=S)N(C(=O)c2ccc(F)cc2)/C1=C/c1ccccc1 | -18.8% | 10µM* | -35.4% | 44.7µM* | 39.8µM* | ?
Cn1c(N)c(C(=O)/C=C/c2ccccc2)c(=O)[nH]c1=O | 2.9% | ? | -23.8% | -2.1% | -24.0% | 50.1µM*
O=c1c2ccccc2c(C=NCc2ccccn2)c(O)n1-c1ccccc1 | 3.3% | 10.5%[59 µM] | 49.3% | -5.0% | -2.2% | 14.6%
COc1ccc(CCn2c(=O)c3cccnc3n(CC(=O)Nc3ccc(C)cc3C)c2=O)cc1OC | nt | 3.0%[59 µM] | 30.0% | -1.2% | -10.9% | nt
COc1ccc(S(=O)(=O)Oc2c(OC)cc(C(=S)N3CCOCC3)cc2OC)cc1 | -2.8% | 22.4µM* | -18.8% | -23.5% | -29.5% | 28.2µM*
COc1ccc(NC2CCCN(C(=O)c3ccc4[nH]c(C)c(C)c4c3)C2)cc1 (configuration not stated) | nt | 39.8µM* | -14.1% | 44.7µM* | ? | -0.2%
Fc1cccc(CN2CCC(Cc3ccccc3)CC2)c1 | -0.9% | 28.2µM* | ? | 79.4µM* | 56.2µM* | 8.3%
